Several values for one entry are separate records, joined by “and”; a condition that tells them apart may be missing. Equal entries are not always repeated. The source holds several records for some structures; these can differ, active in one and inactive in another. Activity calls are given as the source filed them. Rule for the calls: active = hit-call score of the fitted dose curve at least 0.9, where 1 is the maximum; inactive = score below 0.9.

One may read the AC50 as the midpoint of the concentration-response curve, whichever way the signal moves.

Assay [1] can be described thus: ATG_DR4_LXR_CIS: Attagene CIS-FACTORIAL HepG2 Assay for human Liver X Receptor (LXR), DR4 submotif (AID 2282929). The note with it: HepG2 Attagene DR4 cis-reporter, mRNA transcription; AC50: actives raise or lower the signal unless noted; outcome: actives raise or lower the signal unless noted. The procedure, abridged: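 Cells were transfected with multiple reporter transcription units, exposed to chemicals for 24 hours, then lysed for RNA. Reporter mRNA induction was measured by RT-PCR with capillary electrophoresis detection and fitted in both directions relative to DMSO.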

Assay [2] has as its target Aryl hydrocarbon receptor (Homo sapiens) (UniProt P35869). As to the kind of experiment: ATG_Ahr_CIS: Attagene CIS-FACTORIAL HepG2 Assay for human Aryl Hydrocarbon Receptor (Ahr) (AID 2282930). The following applies: HepG2 AhR cis-factorial reporter transcription; actives raise or lower the signal. The method, boiled down:
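Following 24 h of chemical dosing, transfected HepG2 liver cells with cis-driven reporter units were lysed for RNA; reporter mRNA was quantified via RT-PCR and capillary electrophoresis, and responses fitted bidirectionally from DMSO.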

Assay [3] is described as follows: ATG_AP_1_CIS: Attagene CIS-FACTORIAL HepG2 Assay for human Activator Protein 1 (AP-1) (AID 2282931). The following applies: HepG2 Attagene cis-factorial AP-1 reporter mRNA; actives raise or lower the signal. The procedure, abridged:
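Endogenous transcription-factor activity in human HepG2 liver cells is read through a cis-promoter reporter transcript, sampled 24 h after dosing. Detection uses RT-PCR with capillary electrophoresis; values come from bidirectional fitting relative to DMSO.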

The nature of assay [4]: ATG_AP_2_CIS: Attagene CIS-FACTORIAL HepG2 Assay for human Activator Protein 2 (AP-2) (AID 2282932). The note with it: HepG2 AP-2 cis-reporter, Attagene transcription factor profiling; AC50: actives raise or lower the signal unless noted; outcome: actives raise or lower the signal unless noted. The procedure, abridged:
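HepG2 cells were transiently transfected with multiple cis-promoter reporter transcription units and dosed for 24 h. Reporter mRNA was measured by RT-PCR with capillary electrophoresis fluorescence; bidirectional fits relative to DMSO baseline.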

Assay [5] can be described thus: ATG_BRE_CIS: Attagene CIS-FACTORIAL HepG2 Assay for human Bone Morphogenetic Protein (BMP) Response Element (BRE) (AID 2282933). The following applies: HepG2 BMP response element reporter, Attagene transcription factor profiling; actives raise or lower the signal. The procedure, abridged: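 Gain- or loss-of-signal was derived by bidirectional fitting against DMSO controls. The signal came from reporter mRNA, measured by RT-PCR and capillary electrophoresis, in HepG2 cells transiently carrying multiple reporter units and dosed for 24 h.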

In assay [6] the target is Retinoic acid receptor alpha (Homo sapiens) (UniProt P10276). As to the kind of experiment: ATG_DR5_RAR_CIS: Attagene CIS-FACTORIAL HepG2 Assay for human Retinoic Acid Receptor Alpha (RARE), DR5 submotif (AID 2282934). The note with it: HepG2 Attagene cis-factorial RARE DR5 reporter, mRNA; actives raise or lower the signal. The procedure, abridged: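 Transfected HepG2 reporter cells are exposed to chemicals for 24 h. Then RNA is extracted and the DR5 element reporter transcript is measured by RT-PCR and capillary electrophoresis, with bidirectional curve fitting relative to DMSO.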
Chain of Retinoic acid receptor alpha (Homo sapiens) (P10276 whole entry, looked up): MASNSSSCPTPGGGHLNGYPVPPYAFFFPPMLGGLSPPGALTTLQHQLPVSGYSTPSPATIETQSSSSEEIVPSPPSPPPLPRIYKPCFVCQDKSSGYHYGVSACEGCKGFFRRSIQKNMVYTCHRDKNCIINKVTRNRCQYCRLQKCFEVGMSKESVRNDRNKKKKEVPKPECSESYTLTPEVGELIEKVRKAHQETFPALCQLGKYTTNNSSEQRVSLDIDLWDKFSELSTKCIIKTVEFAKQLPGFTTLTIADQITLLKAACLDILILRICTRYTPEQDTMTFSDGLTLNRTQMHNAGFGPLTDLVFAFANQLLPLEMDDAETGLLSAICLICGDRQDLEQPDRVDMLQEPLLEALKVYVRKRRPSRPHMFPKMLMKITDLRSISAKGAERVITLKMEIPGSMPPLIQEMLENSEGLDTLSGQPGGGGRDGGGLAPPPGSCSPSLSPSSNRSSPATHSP

The target in assay [7] is Transcription factor E2F1 (Homo sapiens) (UniProt Q01094). As to the kind of experiment: ATG_E2F_CIS: Attagene CIS-FACTORIAL HepG2 Assay for human E2F Transcription Factor 1 (AID 2282935). The following applies: HepG2 Attagene cis-reporter, E2F reporter RNA transcripts; actives raise or lower the signal. The procedure, abridged: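 HepG2 cells transiently transfected with multiplexed cis-element reporter units, dosed for 24 h. Reporter mRNA measured by RT-PCR, 6-FAM primer-extension labeling, HpaI digestion and capillary electrophoresis; bidirectional fit versus DMSO baseline.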
Chain of Transcription factor E2F1 (Homo sapiens) (Q01094 whole entry, looked up): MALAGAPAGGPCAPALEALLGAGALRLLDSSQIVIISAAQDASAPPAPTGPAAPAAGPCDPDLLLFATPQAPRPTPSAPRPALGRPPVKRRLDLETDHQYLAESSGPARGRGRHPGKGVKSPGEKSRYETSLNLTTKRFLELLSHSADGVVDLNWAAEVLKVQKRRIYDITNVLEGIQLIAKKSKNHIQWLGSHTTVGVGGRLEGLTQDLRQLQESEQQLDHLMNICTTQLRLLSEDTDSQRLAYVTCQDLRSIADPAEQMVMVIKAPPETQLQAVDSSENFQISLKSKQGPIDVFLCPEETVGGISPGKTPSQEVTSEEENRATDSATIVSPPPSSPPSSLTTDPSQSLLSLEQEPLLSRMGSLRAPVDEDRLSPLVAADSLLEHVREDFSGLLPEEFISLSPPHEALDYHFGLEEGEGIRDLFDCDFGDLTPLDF

Assay [8] is described as follows: ATG_M_61_CIS: Attagene CIS-FACTORIAL HepG2 Assay for M61 Transcription Factor (Internal Marker) (AID 2282937). The note with it: HepG2 Attagene CIS-FACTORIAL M61 internal marker reporter; actives raise or lower the signal. The method, boiled down: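 Cells were transfected with reporter units under cis-regulatory promoters, treated with chemicals for 24 h, then lysed for RNA. Reporter transcripts were quantified by RT-PCR and capillary electrophoresis, and activity was fitted bidirectionally against DMSO.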

A short description of assay [9]: ATG_EGR_CIS: Attagene CIS-FACTORIAL HepG2 Assay for human Early Growth Response 1 (EGR1) (AID 2282938). The following applies: HepG2 Attagene CIS-FACTORIAL EGR reporter mRNA; actives raise or lower the signal. The procedure, abridged: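 Endogenous TF activity in HepG2 liver cells was gauged through cis-promoter reporter constructs transiently transfected. After 24 h dosing, reporter mRNA was quantified by RT-PCR and capillary electrophoresis, and curves fitted in both directions versus DMSO.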

Assay [10] is described as follows: ATG_M_19_CIS: Attagene CIS-FACTORIAL HepG2 Assay for M19 Transcription Factor (Internal Marker) (AID 2282939). The following applies: HepG2 Attagene CIS-FACTORIAL M19 internal marker reporter; actives raise or lower the signal. The procedure, abridged: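 Following a 24 h exposure, RNA from transfected HepG2 cells was reverse-transcribed, PCR-amplified with reporter-specific primers, end-labelled with 6-FAM and HpaI-digested before capillary separation. Values represent gain or loss versus DMSO.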

The nature of assay [11]: ATG_ERE_CIS: Attagene CIS-FACTORIAL HepG2 Assay for Estrogen Response Element (ERE) (AID 2282940). The note with it: HepG2 ERE cis-reporter, Attagene RNA transcript; actives raise or lower the signal. The procedure, abridged:
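HepG2, transient cis-reporter units, 24 h exposure. RNA isolated, oligo(dT) RT, reporter-specific PCR, FAM extension, HpaI cut, CE detection. Gain/loss-of-signal vs DMSO.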

Assay [12] is described as follows: ATG_Ets_CIS: Attagene CIS-FACTORIAL HepG2 Assay for human Erythroblast Transformation Specific (ETS) (AID 2282941). The note with it: HepG2 ETS cis-reporter transcription; AC50: actives raise or lower the signal unless noted; outcome: actives raise or lower the signal unless noted. The procedure, abridged:
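After transient cis-reporter transfection, HepG2 cells receive test chemical for 24 h. Reporter mRNA levels, measured by RT-PCR and capillary electrophoresis fluorescence, are analysed bidirectionally relative to the DMSO baseline.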

Assay [13] deals with Hepatocyte nuclear factor 3-beta (Homo sapiens) (UniProt Q9Y261). The assay can be described thus: ATG_FoxA2_CIS: Attagene CIS-FACTORIAL HepG2 Assay for human Forkhead box A2 (FOXA2) (AID 2282942). The note with it: HepG2 cis-reporter transcription factor activity, 24 h; actives raise or lower the signal. The procedure, abridged:
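Endogenous transcription factor activity was read in HepG2 cells carrying transiently transfected cis-promoter reporter units. After 24 h dosing, reporter mRNA was quantified by RT-PCR and capillary electrophoresis, and values fitted bidirectionally versus DMSO.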

Assay [14] in a line: ATG_FoxO_CIS: Attagene CIS-FACTORIAL HepG2 Assay for human Forkhead box O (FoxO) (AID 2282943). The note with it: HepG2 Attagene cis-reporter, FoxO element, mRNA; actives raise or lower the signal. The procedure, abridged: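 24 h chemical exposure, HepG2 with transient cis-MRTU transfection. RNA extraction, oligo(dT) RT, reporter-specific PCR, primer-extension labelling, HpaI digestion, CE fragment analysis; bidirectional fit, DMSO baseline.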

Assay [15] in a line: ATG_GATA_CIS: Attagene CIS-FACTORIAL HepG2 Assay for human GATA Binding Protein (AID 2282944). The following applies: HepG2 GATA cis-element reporter, Attagene multiplex mRNA; actives raise or lower the signal. The procedure, abridged:
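DMSO serves as negative control and baseline for bidirectional fitting of reporter mRNA changes. HepG2 cells bearing transiently transfected cis-promoter reporters were exposed 24 h; transcripts detected via RT-PCR and capillary electrophoresis.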

The nature of assay [16]: ATG_GLI_CIS: Attagene CIS-FACTORIAL HepG2 Assay for human Zinc Finger Protein GLI1 (AID 2282945). The note with it: HepG2, Attagene cis-factorial reporter mRNA, GLI element; actives raise or lower the signal. The method, boiled down:
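HepG2 cells transiently transfected with cis-promoter multiplexed reporter units report endogenous transcription factor activity. After 24 h chemical exposure, reporter mRNA was quantified by RT-PCR, 6-FAM labelling, HpaI digestion and capillary electrophoresis, with bidirectional fitting against DMSO.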

Assay [17] in a line: ATG_GRE_CIS: Attagene CIS-FACTORIAL HepG2 Assay for human Glucocorticoid Response Elements (GRE) (AID 2282947). The note with it: HepG2 GRE cis-reporter, Attagene multiplex mRNA; AC50: actives raise or lower the signal unless noted; outcome: actives raise or lower the signal unless noted. The method, boiled down: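 HepG2 cells transiently transfected with multiple cis-promoter reporter units measure endogenous TF activity; 24 h compound exposure. Reporter mRNA quantified by RT-PCR, FAM labelling, HpaI digestion and capillary electrophoresis; bidirectional fit vs DMSO baseline.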

The nature of assay [18]: ATG_ISRE_CIS: Attagene CIS-FACTORIAL HepG2 Assay for human Interferon Regulatory Factor 1 (IRF1) binding to an Interferon-Stimulated Response Element (ISRE) (AID 2282948). The following applies: HepG2 ISRE cis-reporter (Attagene), mRNA transcription readout; actives raise or lower the signal. The method, boiled down:
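Quantitation relies on labelled RT-PCR fragments separated by capillary electrophoresis. Human HepG2 cells bearing cis-promoter reporter constructs were treated 24 h; DMSO served as baseline for bidirectional fitting.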

Assay [19] is described as follows: ATG_E_Box_CIS: Attagene CIS-FACTORIAL HepG2 Assay for human Enhancer Box (E-box) (AID 2282936). The following applies: HepG2 E-box cis-reporter transcription, actives raise or lower the signal. The procedure, abridged: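 HepG2 cells transiently transfected with multiplexed cis-element reporter units sensing endogenous transcription factor activity; 24 h compound exposure. Reporter mRNA measured by RT-PCR, 6-FAM primer extension, HpaI digestion and capillary electrophoresis; bidirectional fit versus DMSO.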

The target of assay [20] is Bile acid receptor (Homo sapiens) (UniProt Q96RI1). The assay can be described thus: ATG_IR1_CIS: Attagene CIS-FACTORIAL HepG2 Assay for human Nuclear Receptor Subfamily 1 Group H Member 4 (NR1H4), IR1 submotif (AID 2282946). The following applies: IR1 reporter transcription, actives raise or lower the signal. The procedure, abridged: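 Transient MRTU transfection, HepG2; 24 h dosing; RNA → RT-PCR → 6-FAM primer extension → HpaI digest → capillary electrophoresis fluorescence. Gain/loss of signal fitted relative to DMSO.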
Chain of Bile acid receptor (Homo sapiens) (Q96RI1 whole entry, looked up): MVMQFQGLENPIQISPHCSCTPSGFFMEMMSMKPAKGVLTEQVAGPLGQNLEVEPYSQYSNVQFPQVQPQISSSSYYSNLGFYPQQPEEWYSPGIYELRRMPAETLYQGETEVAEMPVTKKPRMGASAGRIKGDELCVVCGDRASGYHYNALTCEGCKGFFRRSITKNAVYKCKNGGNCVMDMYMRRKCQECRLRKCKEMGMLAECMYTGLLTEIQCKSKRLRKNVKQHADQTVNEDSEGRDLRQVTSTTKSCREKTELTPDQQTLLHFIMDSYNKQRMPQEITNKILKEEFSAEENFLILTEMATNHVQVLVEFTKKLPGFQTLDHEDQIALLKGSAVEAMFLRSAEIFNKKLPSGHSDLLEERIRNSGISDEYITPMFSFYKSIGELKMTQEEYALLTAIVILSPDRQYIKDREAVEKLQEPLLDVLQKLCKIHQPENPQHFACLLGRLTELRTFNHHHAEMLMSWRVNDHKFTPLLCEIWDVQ

Chain of Aryl hydrocarbon receptor (Homo sapiens) (P35869 whole entry, looked up): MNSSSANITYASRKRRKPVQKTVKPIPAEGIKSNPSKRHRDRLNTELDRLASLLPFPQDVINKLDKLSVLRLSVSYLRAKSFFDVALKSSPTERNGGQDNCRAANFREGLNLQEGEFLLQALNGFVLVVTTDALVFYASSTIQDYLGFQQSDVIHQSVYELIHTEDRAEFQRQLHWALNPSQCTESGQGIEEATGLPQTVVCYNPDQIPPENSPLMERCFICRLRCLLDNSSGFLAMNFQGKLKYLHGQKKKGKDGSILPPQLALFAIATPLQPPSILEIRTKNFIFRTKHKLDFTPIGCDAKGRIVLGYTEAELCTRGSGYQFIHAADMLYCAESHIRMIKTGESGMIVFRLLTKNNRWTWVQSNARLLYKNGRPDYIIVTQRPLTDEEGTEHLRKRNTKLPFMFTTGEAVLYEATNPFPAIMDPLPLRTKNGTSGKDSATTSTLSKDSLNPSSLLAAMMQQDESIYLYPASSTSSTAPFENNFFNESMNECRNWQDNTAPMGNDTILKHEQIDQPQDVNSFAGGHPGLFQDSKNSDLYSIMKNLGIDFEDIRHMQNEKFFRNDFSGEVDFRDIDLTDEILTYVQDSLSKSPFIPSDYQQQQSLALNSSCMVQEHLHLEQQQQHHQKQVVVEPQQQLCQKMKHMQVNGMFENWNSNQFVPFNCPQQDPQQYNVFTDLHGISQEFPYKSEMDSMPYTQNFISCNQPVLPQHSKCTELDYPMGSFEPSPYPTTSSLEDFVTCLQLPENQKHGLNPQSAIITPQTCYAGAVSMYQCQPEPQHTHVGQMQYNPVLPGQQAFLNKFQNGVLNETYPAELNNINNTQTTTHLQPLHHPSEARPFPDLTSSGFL
Chain of Hepatocyte nuclear factor 3-beta (Homo sapiens) (Q9Y261 whole entry, looked up): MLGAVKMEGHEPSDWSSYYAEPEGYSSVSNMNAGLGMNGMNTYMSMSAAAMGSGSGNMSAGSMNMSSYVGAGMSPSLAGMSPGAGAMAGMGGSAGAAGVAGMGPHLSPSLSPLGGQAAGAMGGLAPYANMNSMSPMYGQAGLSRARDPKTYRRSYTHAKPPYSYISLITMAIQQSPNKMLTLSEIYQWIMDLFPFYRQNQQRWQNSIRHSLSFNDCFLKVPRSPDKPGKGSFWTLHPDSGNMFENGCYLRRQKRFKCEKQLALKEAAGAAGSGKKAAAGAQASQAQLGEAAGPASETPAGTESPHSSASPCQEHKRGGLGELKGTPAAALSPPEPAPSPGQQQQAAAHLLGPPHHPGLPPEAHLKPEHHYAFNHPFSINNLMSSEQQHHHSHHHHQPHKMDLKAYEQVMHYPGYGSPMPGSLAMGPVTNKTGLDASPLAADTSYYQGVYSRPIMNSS

Take `Cc1cc(C(=C2C=CC(=Nc3ccc(S(=O)(=O)O)cc3)C=C2)c2ccc(Nc3ccc(S(=O)(=O)O)cc3)cc2)cc(S(=O)(=O)O)c1N`: the outcome in [1], in assay [2], in assay [3], in assay [4], in assay [5] and in assay [6] was inactive. The result in assay [7], in [8], in [9], in assay [10], in [11] and in assay [12] was inactive. In addition, the outcome in assay [13], in assay [14], in [15], in assay [16], in assay [17] and in [18] was inactive.
With `O=CC(F)(F)C(F)(F)C(F)(F)C(F)F`, the compound was classed as inactive in [1], in assay [2], in assay [3], in [4], in [5] and in [7]. The outcome in assay [19], in assay [8], in assay [9], in assay [10], in [11] and in assay [12] was inactive. The compound was classed as inactive in [13], in assay [14], in [15], in assay [16], in assay [20] and in assay [17]. Moreover, the call in assay [18] was inactive.
For the compound `O=C(O)C(F)(F)OC(F)(F)C(F)(F)OC(F)(F)C(F)(F)OC(F)(F)C(F)(F)C(F)(F)C(F)(F)F`, the AC50 in [1] is 16.6 µM (active) and 21.7 µM (active); in assay [4], 93.6 µM (active) and 28.1 µM (active); in assay [19], 89.1 µM (active); in [9] it was 19.6 µM (active) and 25.7 µM (active); in assay [15], 76.5 µM (active); in assay [18] it was 24.6 µM (active) and 26 µM (active). The compound was classed as inactive in assay [2], in [3], in assay [5], in assay [7], in assay [19] and in [8]. The call in assay [10], in assay [11], in [12], in assay [14], in assay [15] and in assay [16] was inactive. The call in assay [20] and in assay [17] was inactive.

These data come from PubChem BioAssay (EPA / NIEHS).
